In the library only some 2.9% were active in any assay of this set; here they are far more common.
Integrin act MD: activates integrin-mediated alleviation for muscular dystrophy | alpha7betagal myoblasts, beta-gal FDG fluorescence, 48 h | Potency, µM (doses to about 38.3 µM), for inactives: top-dose activation, actives largely listed as activators | 0.064% of 350,000 active | AID 624291;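 also: potency is read from the fitted curve at half-maximal effect; 100% = response of the positive control SU9516; nearly all actives have a fitted effect of over 60% in size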
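Alpha7betagal+/- myoblasts (passage 13) were plated 16-24 hr, then exposed to compounds (1:260 dilution of DMSO stock) for 48 hours at 37C. After MPER lysis, β-galactosidase reporter activity was read as FDG fluorescence (ex 480/em 540) after 30 minutes.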
DRD3 antagonist: blocks the human D3 dopamine receptor; D3R cells, DiscoveRx beta-arrestin luminescence, antagonist mode; active compounds read low; 2.5% of 360,000 active; P35462; max response, negative = inhibition, %; in the data active = max response below about -50%; inconclusive = no clear call, values can overlap the other calls; also: % is scaled to controls: 0 for no effect and ±100 for the full control effect
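Cells plated overnight at 1500 cells/well, then exposed to library compounds with dopamine controls for 90 minutes at 37 degrees C. DiscoveRx reagent added for 30–60 minutes at room temperature; luminescence read, quantitative HTS format.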
mIDH1 inhibitor: inhibitors of human mutant IDH1 R132H | O75874 | IDH1-R132H enzyme, NADPH consumption, diaphorase/resazurin fluorescence | Potency, µM (highest dose often 76.6 µM), for inactives: top-dose activity change, negative = inhibition, usual class: inhibitors | 0.093% of 390,000 active; also: potency is read from the fitted curve at half-maximal effect; % is scaled to controls: 0 for no effect and ±100 for the full control effect; nearly all actives have a fitted effect of over 65% in size
Target sequence (O75874 whole entry R132H, stated change not applied): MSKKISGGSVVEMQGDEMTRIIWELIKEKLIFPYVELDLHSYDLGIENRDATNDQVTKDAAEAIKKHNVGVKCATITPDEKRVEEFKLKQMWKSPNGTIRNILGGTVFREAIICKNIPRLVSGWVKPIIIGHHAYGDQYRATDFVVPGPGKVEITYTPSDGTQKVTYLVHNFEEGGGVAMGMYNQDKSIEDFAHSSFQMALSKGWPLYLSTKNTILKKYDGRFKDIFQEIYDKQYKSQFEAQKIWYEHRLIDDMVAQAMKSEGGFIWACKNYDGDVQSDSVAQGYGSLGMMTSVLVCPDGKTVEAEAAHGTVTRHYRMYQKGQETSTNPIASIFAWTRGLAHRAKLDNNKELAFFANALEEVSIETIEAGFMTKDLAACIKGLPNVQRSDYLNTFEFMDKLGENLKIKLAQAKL
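IDH1-R132H (0.5 ug/mL dispensed) in pH 7.5 Tris buffer was preincubated 30 min with compound, then given a substrate mix of 0.016 mM NADPH and 2 mM alpha-KG for 80 min at room temperature; remaining NADPH was read by diaphorase/resazurin fluorescence.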
D3 ag: D3 dopamine receptor (human) agonism; P35462; D3R DiscoveRx beta-arrestin cells, luminescence, 90 min; max activation, %; 0.58% of 410,000 active; AID 652048; in the data active = max activation above about 30%; also: 0% is about no effect
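Agonist mode: compounds and dopamine controls were applied to plated cells for 90 min at 37 degrees C after an overnight attachment at 1500 cells/well. Luminescent read-out followed 30 - 60 minutes at room temperature with DiscoveRx detection reagent.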
B2AR arrestin: recruits beta-arrestin to the human beta2-adrenergic receptor. P07550. beta-arrestin recruitment to beta2AR, cell-based reporter. Potency, µM (highest dose often 46.1 µM), for inactives: at the top dose activation, most hits filed as activators. 0.02% of 330,000 active. AID 492947;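 also: potency is read from the fitted curve at half-maximal effect; 0% = DMSO controls and full agonism = EC100 isoproterenol or metaproterenol; nearly all actives have a fitted effect of over 65% in size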
The depositor's hits bear a star; ? = inconclusive; / = not tested or not shown; [ ] = another dose, or the depositor's remark. Unless noted, calls follow the shape of the dose curve; as a rule, active = well fitted curve in the direction sought with a large enough effect; inconclusive = small, poorly fitted or top-dose-only effect, or another doubt; inactive = no such curve, though single readings can be large; an effect the other way counts as inactive or inconclusive.

SMILES	Integrin act MD	DRD3 antagonist	mIDH1 inhibitor	D3 ag	B2AR arrestin
COc1ccccc1C(=O)Nc1ccc2nc(SCC(=O)N(C)c3ccccc3)sc2c1	/	/	3.2%	38.6*	/
CCCOc1ccc(NC(=O)CC2C(=O)N(c3ccc(F)cc3)C(=O)N2CC(C)C)cc1 (configuration not stated)	/	/	0.0%	61.7*	/
O=C(CSc1cn(CCNC(=O)c2c(F)cccc2F)c2ccccc12)Nc1ccc2c(c1)OCCO2	/	/	-20.1%	5.4	/
CCOC(=O)CSc1nc2sc(C)c(C)c2c(=O)[nH]1	10.8%	11.6	5.7%	1.9	0.0%
COc1cc(NC(=O)c2cc3cccc(OC)c3o2)cc(C(=O)Nc2cccc(C(F)(F)F)c2)c1	-26.3%	133.3	-8.6%	46.4*	0.0%
COc1ccc(-c2cc(-c3nnc(COC(=O)C4CC4)o3)c3ccccc3n2)cc1OC	30.2%	-2.6	3.1%	3.1	-0.1%
Cc1ccc2[nH]c(=O)c(CN(CCCO)S(=O)(=O)c3cccc4nsnc34)cc2c1	4.9%	-145.3*	0.0%	8.9	-1.0%
COc1ccc(CCC(=O)N2c3ccccc3N=C(c3ccc(C(F)(F)F)cc3)C2C(=O)NC(C)C)cc1 (configuration not stated)	/	0.0	/	86.3*	/
COc1ccc(F)cc1S(=O)(=O)N1CCC(C(N)=O)CC1	-15.4%	7.6	1.1%	0.9	-0.1%
CC1=C(C(=O)O)N2C(=O)[C@@H](NC(=O)[C@H](N)C3=CCC=CC3)[C@H]2SC1	/	/	/	-22.1	/
O=C(Nc1ccccc1F)c1ccc(CN2CCc3ccccc3C2)cc1	-2.7%	0.0	-0.7%	-12.2	0.2%
O=C(NCc1noc2ccccc12)Nc1ccc(F)cc1F	/	/	26.6%	-20.2	/
CC1(c2ccccc2)OC(C(=O)O)=CC1=O (configuration not stated)	/	/	/	1.8	/
Clc1ccccc1CNc1ncnc2nc[nH]c12	8.2%	33.6	1.6%	-2.8	0.3%
CCc1ccccc1NC(=O)CCCn1c(=O)c2cccn2c2ccccc21	/	/	13.0%	6.4	/
COCCNC(=O)CSc1nc2cc3c(cc2c(=O)n1Cc1ccc(C(=O)NCCc2ccc(OC)c(OC)c2)cc1)OCO3	/	/	38.5%	5.7	/
COc1ccc2c(c1)-c1c(sn(-c3ccc(OC)c(OC)c3)c1=S)C(C)(C)N2	-31.8%	-58.6*	4.9%	-3.3	0.1%
Cc1ccc(NC(=O)C(Cc2c[nH]c3ccccc23)NC(=O)OCC(C)C)cc1 (configuration not stated)	/	/	0.0%	-2.4	/
C[C@H](CO)N1C[C@H](C)[C@@H](CN(C)C(=O)Nc2ccc(C(F)(F)F)cc2)Oc2ccc(NS(=O)(=O)c3ccccc3)cc2C1=O	17.8%	18.0	8.3%	30.8*	-0.2%
CO[C@@H]1[C@@H](O[C@@H]2O[C@H](C)[C@@H](O[C@H]3C[C@@](C)(O)[C@@H](O)[C@H](C)O3)[C@H](N(C)C)[C@H]2O)[C@@H](CC=O)C[C@@H](C)[C@@H](O[C@@H]2CC[C@H](N(C)C)[C@@H](C)O2)/C=C/C=C/C[C@@H](C)OC(=O)C[C@H]1OC(C)=O	/	/	/	8.7	/
COc1ccc(CC2(CO)CCN(Cc3ccc4nsnc4c3)CC2)cc1	0.0%	-73.0*	-1.5%	-25.2	-0.1%
N#C/C(=C(/O)COC(=O)c1ccc2c(c1)OCCO2)c1nc2ccccc2[nH]1	-19.2%	-62.1*	3.3%	-2.4	-1.5%
CC(C)Sc1cc(N2CCOCC2)nc(-c2ccc(Cl)cc2)n1	6.3%	-27.6	1.3%	1.8	-0.6%
Cc1ccc(Cn2c(=O)c3ccccc3n3c(CCC(=O)NCCN4CCOCC4)nnc23)cc1	-12.9%	-16.7	-4.8%	-6.0	-0.2%
O=C(CN1CCCCCC1)Nc1cccc(Br)c1	0.5%	0.0	4.6%	-7.4	0.4%
SMILES	Integrin act MD	DRD3 antagonist	mIDH1 inhibitor	D3 ag	B2AR arrestin
OC(CN1CCCCC1)c1cc(-c2ccccc2)on1 (configuration not stated)	/	/	/	-3.2	/
S=C(Nc1ccc(Cl)cc1Cl)NC1CCN(Cc2ccccc2)CC1	-31.7%	-27.8	2.9%	-6.3	-0.7%
COc1ccccc1N1CCN(CC(O)COc2ccc(Cl)c(C)c2)CC1 (configuration not stated)	/	/	-0.8%	-23.0	/
Clc1ccc2c(NCCNC3CCCCC3)ccnc2c1	-66.5%	-98.4*	8.3%	-20.4	/
CN(C)CCNc1nc(-c2ccccc2)nnc1C(F)(F)F	-18.9%	-51.2*	-0.9%	3.0	-1.0%
Cc1ccc(S(=O)(=O)N2CCN(c3ccccc3)CC2)cc1C(N)=O	0.0%	19.5	-8.2%	34.5*	0.1%
COc1ccc(C2CC(=O)Oc3c(C(CCN4CCCCC4)c4ccc(N(C)C)cc4)c(OC)cc(OC)c32)cc1 (configuration not stated)	-0.5%	-57.6*	5.9%	-2.7	-0.5%
CCOC(=O)c1sc(NC(=O)/C=C/c2cnn(CC)c2C)c(C(=O)OCC)c1C	-21.3%[7.66 µM]	15.6	9.6%	35.6*	-0.2%
Cc1nn(-c2ccccc2)c(C)c1/C=N/n1c(-c2ccc(Cl)cc2)n[nH]c1=S	-21.1%	-23.8	2.1%	-1.2	-0.5%

Bioassay records deposited in PubChem BioAssay by National Center for Advancing Translational Sciences (NCATS).
